Most compounds without a hit are left out; they make up all but 5.1% or so of the library.
Tau ThT inhib: inhibitors of human tau fibril formation, thioflavin T binding; 2.1% of 270,000 active; AID 1460; recombinant tau K18 P301L, heparin-induced fibrillization, ThT fluorescence; P10636; Potency, µM (series often up to 57.4 µM), for inactives: at the top dose activity, negative = inhibition, most hits filed as inhibitors; also: potency is read from the fitted curve at half-maximal effect; nearly all actives have a fitted effect of over 55% in size
Target sequence (P10636 561-689 P618L limits assumed): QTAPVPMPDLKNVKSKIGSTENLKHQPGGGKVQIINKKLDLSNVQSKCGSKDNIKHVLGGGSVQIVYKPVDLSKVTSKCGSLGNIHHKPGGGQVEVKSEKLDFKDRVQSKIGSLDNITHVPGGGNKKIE
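Aggregation was driven by heparin (20 uM final) acting on recombinant tau […] bearing P301L in 100 mM sodium acetate pH 7; fibrils were detected with Thioflavin T.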
PNC assembly inh: inhibitors of perinucleolar compartment assembly; 3.1% of 140,000 active; activity change (PNC), negative = inhibition, % at 10 µM; PC3M PTB-GFP, PNC prevalence imaging, 16 h; stronger effect = lower value;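 active = readout at or below -70, meaning at least 70% loss of cells showing the perinucleolar compartment, a nuclear body marking cancer cells; inconclusive = readout between -30 and a set limit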;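 also: plate controls were DMSO wells for no effect and camptothecin positive control wells for full effect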
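PC3M cells stably expressing PTB-GFP, 750–1000 cells/well, treated 16 h at 37 °C with compound (23 nl of library stock), in duplicate. After paraformaldehyde fixation and Hoechst stain, imaged at 20x; PNC prevalence scored by image analysis.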
JMJD2E inh: JMJD2E (human) inhibition | B2RXH2 | 1.6% of 230,000 active | JMJD2E catalytic domain, FDH-coupled NADH fluorescence (FDH is formaldehyde dehydrogenase) | AID 2147 | Potency, µM (top dose mostly 57.1 µM), without a hit: at the highest dose activity change, negative = inhibition, usual class: inhibitors; active = well fitted inhibition curve with a large enough effect, not every such curve was filed as active; inconclusive = small, poorly fitted or top-dose-only effect, or another doubt; inactive = no such curve, though single readings can be large or run the other way;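 also: potency is read from the fitted curve at half-maximal effect; 0% = wells with enzyme and -100% = buffer wells without enzyme; nearly all actives have a fitted effect of over 50% in size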
Target sequence (B2RXH2 1-337 limits assumed): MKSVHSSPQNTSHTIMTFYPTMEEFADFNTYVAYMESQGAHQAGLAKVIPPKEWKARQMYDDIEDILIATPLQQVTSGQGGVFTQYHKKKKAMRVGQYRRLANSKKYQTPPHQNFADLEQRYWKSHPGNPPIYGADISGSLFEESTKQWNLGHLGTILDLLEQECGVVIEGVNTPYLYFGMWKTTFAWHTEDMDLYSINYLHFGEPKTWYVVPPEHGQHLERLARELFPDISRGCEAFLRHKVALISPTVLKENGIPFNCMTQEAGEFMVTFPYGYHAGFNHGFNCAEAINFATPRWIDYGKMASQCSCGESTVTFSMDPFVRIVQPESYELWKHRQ
Tau fibril FP: tau fibrillization inhibition (FP). K18 P301L tau heparin fibrillization, Alexa594 FP, 6 h. Potency, µM (highest dose often 57.7 µM), for inactives: top-dose activity, negative = inhibition, actives largely listed as inhibitors. 0.39% of 280,000 active; also: potency is read from the fitted curve at half-maximal effect; nearly all actives have a fitted effect of over 55% in size
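Quantitative HTS format: compounds meet 15 uM recombinant K18 P301L tau and Alexa 594-tau tracer in 100 mM sodium acetate pH 7; 20 uM heparin triggers fibrillization at 37 C over 6 hr; FP gives the signal.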
NPSR antagonist: blocks cAMP signaling of the human neuropeptide S receptor; Q6W5P4; CHO-NPSR cells, cAMP TR-FRET, antagonist mode; Potency, µM (doses to about 38.3 µM), inactives show at the highest dose activity change, negative = inhibition, most hits filed as inhibitors; 1% of 220,000 active; AID 1461; also: potency is read from the fitted curve at half-maximal effect; nearly all actives have a fitted effect of over 50% in size
Tau fluor counter: counter-screen for tau fibril formation inhibitors | tau K18 P301L (four-repeat tau fragment) Alexa594 fluorescence, heparin fibrillization | AID 1463 | Potency, µM (highest dose often 57.7 µM), inactives show at the top dose activity change, negative = decrease | 0.93% of 280,000 active; also: potency is read from the fitted curve at half-maximal effect; nearly all actives have a fitted effect of over 55% in size
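Human K18 P301L tau (15 uM unlabeled plus 0.24 uM Alexa 594-labeled, final) in 100 mM sodium acetate pH 7 was mixed with compound and 20 uM heparin and incubated 6 hr at 37 C.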
Numbers without * were called inactive; ? = inconclusive; / = not tested or not shown; [ ] = dose if it differs, or a comment. Unless noted, calls follow the shape of the dose curve; as a rule, active = well fitted curve in the direction sought with a large enough effect; inconclusive = small, poorly fitted or top-dose-only effect, or another doubt; inactive = no such curve, though single readings can be large; an effect the other way counts as inactive or inconclusive. Unless noted, % is scaled to controls: 0 for no effect and ±100 for the full control effect.

SMILES	Tau ThT inhib	PNC assembly inh	JMJD2E inh	Tau fibril FP	NPSR antagonist	Tau fluor counter
COc1cc(/C=N/N2C(=O)CSC2=S)ccc1O	14µM*	5	3%	-6%	-16%[46.1 µM]	-20%
O=C(O)c1ccc(N/N=C/c2cn(Cc3ccccc3F)c3ccccc23)cc1	14µM*	/	?	0%	-54%	?
Cc1ccc(NS(=O)(=O)c2ccc(OCC(=O)Nc3cccc([N+](=O)[O-])c3)c(C)c2)cc1	-4%	47	-7%	-7%	?	14µM*[quencher]
Cc1ccc(-c2cn3c(n2)sc2cc(C(=O)NCc4cccs4)ccc23)cc1	-11%	/	/	1%	/	-9%
O=[N+]([O-])c1cccc(C2=N[C@@H](Cc3ccccc3)CO2)c1	?	/	/	13%[81.3 µM]	/	-22%[81.3 µM]
CCCCOC(=O)NS(=O)(=O)c1sc(CC(C)C)cc1-c1ccc(Cn2c(CC)nc3c(C)cc(C)nc32)cc1	?	/	-5%	-2%	13µM*	-18%
Cc1ccccc1/C=C\c1nc2ccccc2c(=O)[nH]1	-7%	/	?	4%	-50%	-2%
Cn1cccc1/C=N/NC(=O)C(O)c1ccccc1 (stereo not given)	/	/	25µM*	5%[11.6 µM]	7%	14%[11.6 µM]
Nn1cnnc1N/N=C\c1ccc(-c2ccccc2[N+](=O)[O-])o1	7.9µM*	?	4.5µM*	?	-17%	?
COc1ccc(-c2[nH]ncc2-c2nc(C)cs2)c(O)c1	-5%	/	-4%	0%	3%	-10%
COc1ccc(-c2noc(-c3ccc(N4CCCC4)c([N+](=O)[O-])c3)n2)cc1	-1%	/	/	0%	/	-8%
CCOC(=O)Cn1c(=O)cc(C(F)(F)C(F)(F)F)c2c(C)nn(CC)c21	7%	/	/	-2%	/	-4%
Cc1cc(Br)c(NC(=O)CN(C)CCOc2ccccc2)c(Br)c1	-14%	/	-28%	6%	-33%	-5%
Cn1c(=O)c2c(nc(NNC(=O)C(F)(F)F)n2C)n(C)c1=O	-15%	/	-26%	-4%	4%	-11%
O=C(/C=C/c1ccc2c(c1)OCO2)c1ccccc1	-9%	/	-6%	6%	/	3%
COc1ccc(NC(=O)Nc2nnc(CC(=O)Nc3ccccc3)s2)cc1	/	/	-3%	1%	-4%	-26%
CCC(C(=O)Nc1ccc(C)c(C)c1)n1c(=O)c(C(F)(F)F)nc2ccccc21 (stereo not given)	0%	/	/	-10%	/	-5%
COc1ccc(OCCn2nnc3sc4c(c3c2=O)CCC(C(C)(C)C)C4)cc1 (stereo not given)	-18%	/	/	0%	/	-16%
CC(=O)c1cc(NC(=O)c2ccc(C)cc2)c(=O)oc1C	32µM*	/	?	?	-25%	-11%
Cc1ccccc1Nc1scc(-c2ccc(Cl)cc2)[n+]1-c1ccccc1C	?	/	3%	-3%	7.9µM*	-12%
CCN(CC)c1ccc(/C=N/NC(=O)c2ccc([N+](=O)[O-])cc2)cc1	?	/	5%	-4%	15%	-19%
N#C/C(=C\c1ccccn1)c1nc2ccccc2s1	8.9µM*	/	-18%	?	-9%	14µM*[quencher]
O=C1NC(=Nc2ccc(O)cc2)S/C1=C/c1ccco1	?	/	-5%	-10%	-25%	?
CN(C)S(=O)(=O)Oc1cccc(C(=O)Nc2ccc(Cl)c(Cl)c2)c1	1%	33	-2%	20µM*	-29%[46.1 µM]	?
COc1ccc(NC(=O)/C(C#N)=C\c2ccc(N3CCOCC3)o2)cc1	13µM*	/	?	17%	14%	?
SMILES	Tau ThT inhib	PNC assembly inh	JMJD2E inh	Tau fibril FP	NPSR antagonist	Tau fluor counter
O=c1[nH][nH]c(-c2ccccc2O)c1C(C[N+](=O)[O-])c1ccccc1 (stereo not given)	-18%	-23	-20%	8%	10%	-8%
CCCC(=O)Nc1cccc(-c2cn3c(C)csc3n2)c1	-11%	/	/	-1%	/	-6%
COCCNC(=O)c1c(N)sc2c1CCCC2	28µM*	7	?	?	-19%[46.1 µM]	-24%
Cc1cccc(NC(=O)Cn2c(=O)c3cccn3c3ccccc32)c1C	-10%	/	/	18µM*	/	?
COC(=O)c1cccc(Nc2c(-c3ccc(O)c(OC)c3)nc3nc[nH]n23)c1	?	/	/	-9%	/	-28%
COc1ccc(S(=O)(=O)N2CCN(Cc3nc4ccc(C)cc4o3)CC2)cc1OC	7%	/	/	5%	/	6%
Cc1ccc(NC(=O)Cc2noc3ccccc23)cc1	-8%	-99*	?	7%	-13%[46.1 µM]	-3%
Oc1cc2c(cc1C(c1ccc(Br)cc1)N1CCCC1)OCO2 (stereo not given)	22µM*	/	?	-10%	-7%	?
Cc1cc(NC(=O)c2cnn(-c3ccccc3)c2-n2cccc2)ccc1Br	-11%	/	/	-2%	/	-26%
NC(=O)c1cc2ccccc2oc1=NCc1ccccc1	-17%	40	3%	-9%	-10%[46.1 µM]	-13%
COC(=O)c1ccc(Cn2c(=O)cc(C)c3c(C)nn(C)c32)cc1	?	/	/	0%	/	-2%
Cc1cc(C=C2C(=O)c3ccccc3C2=O)c(C)n1C	11µM*	3	-1%	-2%	-2%	-22%
COc1ccccc1CNc1nc2ccc(C)cc2n2nnnc12	0%	/	/	-2%	/	-8%
N#C/C(=C/c1ccc(N2CCOCC2)o1)C(=O)NC1CCCCC1	?	/	?	3%	42%	-26%
COc1ccccc1OCCCn1cc(C#N)c2ccccc21	?	-82*	-2%	-5%	-12%[46.1 µM]	-29%
CCCNC(=O)Cn1sc2nc(C)cc(C)c2c1=O	/	/	?	16µM*	-11%	-23%
COc1ccc(C(=O)c2cc([N+](=O)[O-])ccc2N2CCN(C)CC2)cc1	-3%	/	1µM*	-13%	-4%	-13%
CC(C)(C)OC(=O)N[C@H](Cc1ccccc1)C(=O)N1CCC(C(=O)O)CC1	2%	-83*	0%	3%	9%[46.1 µM]	8%
CCOc1ccc(C(=O)Nc2ccc3c(c2)OCCO3)cc1Br	?	/	/	3%	/	16µM*[quencher]
O=C(N/N=C1/C[C@@H](O)[C@@H](O)[C@@H]2[C@@H]3C(=O)N(C4CCCCC4)C(=O)[C@H]3CC[C@H]12)OCc1ccccc1	-4%[11.5 µM]	/	/	-3%[11.6 µM]	/	-6%[11.6 µM]
Cc1ccc(S(=O)(=O)O/N=C2\CCCc3ccccc32)cc1	-15%	38	-4%	0%	-5%[46.1 µM]	-9%

Bioassay records deposited in PubChem BioAssay by National Center for Advancing Translational Sciences (NCATS).
